Bioassay records (PubChem)
Hits are enriched below; roughly 3.5% of the tested compounds scored in any of these assays.
BoNT A protease: BoNT A light chain protease inhibition; inhibition, % at 10 µM; 0.17% of 360,000 active; multiplex microsphere protease substrate cleavage, flow cytometry; AID 588499
BoNT-F LC inh: inhibitors of Botulinum neurotoxin F light chain protease; Multiplex microsphere protease cleavage assay, flow cytometry; 0.22% of 360,000 active; inhibition, % at 10 µM; in the data active = inhibition above about 35%, passing the limit was not always enough; inconclusive = no clear call, values can overlap the other calls
Anthrax LF inh2: inhibitors of Bacillus anthracis lethal factor protease; P15917; inhibition, % at 10 µM; multiplex microsphere protease cleavage assay, LF; 0.12% of 360,000 active
Target sequence (P15917 whole entry, looked up): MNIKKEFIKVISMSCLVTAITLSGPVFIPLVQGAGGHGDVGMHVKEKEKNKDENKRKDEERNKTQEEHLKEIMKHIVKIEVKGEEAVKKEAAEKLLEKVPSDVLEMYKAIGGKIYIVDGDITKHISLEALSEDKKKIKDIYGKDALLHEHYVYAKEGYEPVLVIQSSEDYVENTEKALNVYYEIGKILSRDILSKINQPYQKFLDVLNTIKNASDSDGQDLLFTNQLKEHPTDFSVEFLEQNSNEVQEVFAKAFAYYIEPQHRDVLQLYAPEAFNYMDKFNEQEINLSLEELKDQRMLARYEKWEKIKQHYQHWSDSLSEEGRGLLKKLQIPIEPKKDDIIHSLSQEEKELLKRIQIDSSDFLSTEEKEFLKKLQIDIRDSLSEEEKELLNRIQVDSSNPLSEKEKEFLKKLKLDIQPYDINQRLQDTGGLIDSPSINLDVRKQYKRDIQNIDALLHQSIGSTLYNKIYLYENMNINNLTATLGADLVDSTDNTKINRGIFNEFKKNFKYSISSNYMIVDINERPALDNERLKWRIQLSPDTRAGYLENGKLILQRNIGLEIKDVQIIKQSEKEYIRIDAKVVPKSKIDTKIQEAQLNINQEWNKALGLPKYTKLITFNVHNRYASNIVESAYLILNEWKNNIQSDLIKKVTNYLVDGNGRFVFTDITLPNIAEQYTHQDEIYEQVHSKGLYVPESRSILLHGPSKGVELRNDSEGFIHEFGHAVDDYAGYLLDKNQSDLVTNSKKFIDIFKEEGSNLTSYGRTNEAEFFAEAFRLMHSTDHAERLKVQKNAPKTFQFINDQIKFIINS
Bead autofluor: counter-screen for toxin protease inhibitors: compound fluorescence; compound autofluorescence counterscreen, microsphere flow cytometry; active compounds read high; fluorescence intensity (test concentration not listed); 3.1% of 360,000 active; AID 624483; in the data active = fluorescence intensity above about 16000; inconclusive = no clear call, values can overlap the other calls
Large screens that a line does not name were inactive. Cut-off read from the data, not from the text of the source, unless noted: active = inhibition above about 30%; inconclusive = no clear call, values can overlap the other calls; inactive = below that.

COc1ccc(Oc2nnnn2-c2ccccc2)cc1	BoNT A protease inconclusive, Bead autofluor 22772
CCOC(=O)c1snc2c(=O)[nH]cnc12	Bead autofluor 18607
Cc1cccc(OCC(=O)Nc2ccccc2N2CCN(C)CC2)c1	none
NC(=O)c1c(-c2ccccc2)oc2ccc(O)cc12	Bead autofluor 22271
COc1cccc(CNC(=O)CCNC(=O)c2ccc(Br)o2)c1	none
O=C(NCC(=O)N1CCN(Cc2ccccc2)CC1)c1ccc(Br)o1	none
Cc1ccc2nc(C3CCN(C(=O)NCc4ccccc4)CC3)[nH]c2c1	Bead autofluor 17071
COc1ccc(NS(=O)(=O)c2ccc(C)c(C(=O)NCc3ccccc3CN3CCCC3)c2)cc1	none
CCCN(C)C1CN(Cc2cn(Cc3cccc(Cl)c3)nn2)S(=O)(=O)C1 (configuration not stated)	none
CCCCC(=O)C1C(=O)NC(=O)NC1=O	Bead autofluor 19202
COc1ccc(S(=O)(=O)N2CCCCCC2)cc1	Bead autofluor 22702
Cc1cccc(NC(=S)NCc2ccc3c(c2)cc(C)n3C)c1C	BoNT A protease 47.2
COC(=O)[C@]12CCCCC=C1N(Cc1cccc3ccccc13)C(=O)[C@H](CC(=O)NCc1cccs1)C2	none
CN1CCN(S(=O)(=O)c2ccc(NC(=O)C(C)(C)C)cc2)CC1	BoNT A protease inconclusive, Bead autofluor 22681
Nc1nc(SCc2ccccc2)cc(SCc2ccccc2)n1	none
COc1ccc(-n2c(SCC(=O)N3CCCCC3)nc(O)cc2=O)cc1	Bead autofluor 21636
O=C1C(=C2CCCCC2)SC(=S)N1Cc1ccco1	BoNT A protease inconclusive, Bead autofluor 23926
O=C(O)C1(C(=O)O)CCC2(CCCCC2)CC1	none
Cc1ccccc1CN1CCNC1=O	Bead autofluor 19805
NC(c1csc(Nc2cnccn2)n1)c1ccccc1Cl (configuration not stated)	none
CC(=O)c1cccc(OCC(=O)N(CCC2=CCCCC2)c2c(N)n(Cc3ccccc3)c(=O)[nH]c2=O)c1	none
CCCCOC(=O)n1c(SCC(=O)N(CC)CC)nc2ccccc21	Bead autofluor 24831
CN1CCN(Cc2nc3ccccc3n2C)CC1	BoNT A protease inconclusive, Bead autofluor 19606
CCOc1ccc(C2C3=C(CCCC3=O)Nc3nc(C(F)(F)F)nn32)cc1OC (configuration not stated)	none
FC(F)(F)c1cc(C(F)(F)F)c2ccc(N3CCN(c4ccc(Cl)cc4)CC3)nc2n1	Bead autofluor 21584
CCOC(=O)c1sc(N)c(C#N)c1COC(=O)CNC(=O)c1cc(OC)c(OC)c(OC)c1	Bead autofluor 16372
Cc1ccc(Nc2ncccc2C(=O)NCc2cccs2)c(C)c1	BoNT A protease inconclusive, Bead autofluor 21631
O=C(N/N=C/c1ccco1)c1ccncc1	Bead autofluor 24013
CCCCCn1c(N)c(-c2nc3ccccc3s2)c2c([N+](=O)[O-])nn(CC)c(=O)c21	Bead autofluor 17846
CN(Cc1ccccc1NCC(=O)Nc1ccccc1C#N)C1CCCCC1	none
OCC[C@H]1NCc2cc(CO)cc(-c3ccccc3)c21	none
Cc1nc(N)sc1-c1csc(N(C)c2ccc(O)cc2)n1	Bead autofluor 23793
CNS(=O)(=O)c1ccc(CNC[C@H]2O[C@@H](n3cnc4c(=O)[nH]c(N)nc43)[C@H](O)[C@@H]2O)cc1	none
COc1ccc(CNCCSc2nnnn2C)c(OC)c1OC	none
COc1ccc2[nH]c3c(=O)n(CCCCC(=O)N4CCC(C(N)=O)CC4)c(=S)[nH]c3c2c1	BoNT A protease inconclusive, Bead autofluor 20373
Cc1nnsc1C(=O)Nc1ccc(Cl)cc1	Bead autofluor 21839
N/C(=N\OC(=O)CCC1CCCC1)c1ccc(Br)cc1	none
O=c1c2ccccc2sn1-c1nccs1	BoNT A protease 102
CCOc1cccc(N2C(=O)CC(=O)NC2=O)c1	none
COc1ccc(Br)cc1CNCCSc1nnnn1C	Bead autofluor 22723
CC(=O)Nc1nc(COc2ccccc2)cs1	none
Cc1ccsc1C(=O)OCc1nc2ccsc2c(=O)[nH]1	none
CC(O)C1CCC2C3CCC4CC(O)CCC4(C)C3C(=O)CC12C (configuration not stated)	none
COc1cccc(-c2nc(-c3ccc(NC(=O)Cc4ccccc4OC)cc3)no2)c1	none
CCn1nc(C)c(/C=N/NC(=O)c2nc3nc(C)cc(C)n3n2)c1C	BoNT-F LC inh inconclusive, Anthrax LF inh2 34.3
COc1ccc(OC)c(S(=O)(=O)Nc2ccc(Oc3ccccc3)cc2)c1	Bead autofluor 21725
Cn1cccc1CNCc1ccccc1Cl	Bead autofluor 18677
COc1ccc(-c2nc(C#N)c(N3CCc4ccccc4C3)o2)cc1OC	Bead autofluor 17078
CC1(C)CC(NC(=O)C2CCC(=O)N(Cc3ccccc3F)C2)CC(C)(C)C1 (configuration not stated)	none
CC1(C)CC(=O)C2=C(C1)NCN(Cc1ccccc1)C2	Bead autofluor 16534
Cc1ccc([N+](=O)[O-])cc1NC(=S)NC(=O)C(C)(C)C	none
NC(=O)c1csc(CCNC(=O)c2ccccc2)n1	none
COc1ccc(C(C)=O)cc1COC(=O)c1cccc(N(C)C)c1	BoNT-F LC inh 39
COC(=O)COc1nsnc1N1CCOCC1	Bead autofluor 24961
COc1ccc(-c2nc(-n3c(C)c(C(C)=O)c(C(C)=O)c3C)sc2C)cc1OC	none
COc1ccc(Cl)cc1S(=O)(=O)N1CCC(C(=O)NC2CC2)CC1	Bead autofluor inconclusive
Cc1cc(=O)[nH]c2c(C)c(N)ccc12	Bead autofluor 23024
CC(=O)Nc1cccc(C(=O)NN2C(=O)NC3(CCC(C)CC3)C2=O)c1 (configuration not stated)	none
O=C(NCc1cccnc1)c1csc([C@H]2C[C@H](O)[C@@H](CO)O2)n1	none
O=C1CCCC(O)=C1N=Nc1ccc(C(=O)O)cc1	none
O=C(CCC1CCCCC1)NNC(=O)c1cnccn1	none
O=C(Nc1ccccc1)NN(C(=O)CCl)c1ccccc1	none
CCCc1cc(CNC(=O)C2CCC(=O)N(Cc3ccccc3OC)C2)on1 (configuration not stated)	none
CCCCOCCCNC(=O)C[C@@H]1C[C@@]2(C(=O)OCC)CCC=C2N(Cc2ccc3c(c2)OCO3)C1=O	none
CN(C(=O)c1ccccc1)C(=O)c1ccccc1	none
c1ccc(OCc2nc(-c3cccs3)no2)cc1	Bead autofluor 19681
